Measurements from PubChem BioAssay (NCATS).
Inconclusive results are not listed. Values without a mark were called inactive. Calls follow the shape of the dose curve; as a rule, active = well fitted inhibition curve with a large enough effect; inconclusive = small, poorly fitted or top-dose-only effect; inactive = flat fitted curve, though single readings scatter.

Each molecule was assayed against Aldehyde dehydrogenase, mitochondrial (Homo sapiens) (UniProt P05091) (assay: qHTS for Inhibitors of the Aldehyde Dehydrogenase Family (ALDH2) Primary screen (AID 2061308;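 also: plate controls were vehicle for no effect and reference inhibitor for full effect; nearly all actives have a fitted effect of over 55% in size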)). Settings: ALDH2 enzyme inhibition qHTS, 1536-well; series mostly up to 56 µM; activity change, negative = inhibition: at the top concentration.

| SMILES | activity change, negative = inhibition |
| --- | --- |
| C[C@H]1O[C@@H](O[C@H]2CC[C@]3(C=O)C4CC[C@]5(C)[C@@H](C6=CC(=O)OC6)CC[C@]5(O)[C@@H]4CC[C@]3(O)C2)C[C@@H](O)[C@@H]1O (stereo not given in full) | -2.56% [at 28 µM] |
| Cn1cc(Cl)c(C2N=C(Nc3nc4ccccc4o3)NC3=C2C(=O)CCC3)n1 (stereo not given) | -14.9% |
| Cc1cc(-c2nnc3n2CCCCC3)c(C)n1-c1ccc(C(C)(C)C)cc1 | -0.886% |
| COc1cccc(CNc2ccc(S(=O)(=O)Nc3cccc(-c4ccccc4)c3)cc2)c1O | -13.2% |
| Cn1c(-c2ccccc2)c(P(=S)(c2ccccc2)c2ccccc2)c2ccccc21 | -3.5% |
| C=C1C(=O)OC2/C=C(\COO)CC/C=C(\COC(C)=O)CC(OC(=O)C(C)CC)C12 (stereo not given) | 5.42% [at 28 µM] |
| COc1ccc(C23CCC(=O)C=C2N(C)CC3)cc1OC (stereo not given) | -2.38% |
| O=C(N[C@@H]1N=C(c2ccccc2F)c2cccc3c2N(CC3)C1=O)c1cc2ccccc2[nH]1 | -11% [at 16.9 µM] |
| O=C(Nc1ncc(Cc2ccc(C(F)(F)F)cc2)s1)c1cnc(-c2ccccc2)o1 | 4.01% |
| CC(N[C@H]1C[C@H]1c1ccccc1)c1ccc2c(c1)OCCO2 (stereo not given in full) | 5.14% |
| CCOc1ccc(CCNC(=O)c2cc3ccncc3n2Cc2cccc(C)c2)cc1OCC | 2.43% |
| COc1ccc(CCNCc2ccc(OC)c3ccccc23)cc1 | 4.6% |
| COC1C(O)C(C)OC(OC2C(CO)O[C@@H](O[C@@H]3CC4CCC5C(CC[C@]6(C)[C@@H](C7=CC(=O)OC7)CC[C@]56O)[C@@]4(C)[C@H](OC(C)=O)C3)C(O)C2O)C1O (stereo not given in full) | 5.32% [at 16.9 µM] |
| C=C(CO)C(=O)O[C@H]1CC(=C)[C@@H]2C[C@H](O)C(=C)[C@@H]2[C@H]2OC(=O)C(=C)[C@@H]21 | 3.51% |
| Cc1ccc2nc(NC3=NC(c4[nH]ncc4Cl)C4=C(CCCC4=O)N3)oc2c1 (stereo not given) | -26.7% |
| COc1ccc2c3c4n(c2c1)[C@@H](C=C(C)C)OOC(C)(C)C[C@@H]4N1C(=O)[C@@H]2CCCN2C(=O)[C@]1(O)[C@H]3OCC=C(C)C | -8.81% [at 28 µM] |
| C[C@]12CC[C@@H](O)C[C@@H]1CC[C@@H]1[C@@H]2CC[C@]2(C)C(=O)[C@@H](Br)C[C@@H]12 | 2.62% |
| Cc1sc2c(c1C)C(c1ccc(Cl)cc1)=N[C@@H](CC(=O)Nc1ccc(O)cc1)c1nnc(C)n1-2 | 4.74% [at 16.9 µM] |
| Cc1ccccc1C(=O)N1CCc2cc(N3CCC(NC(=O)Cc4ccccc4)C3)ccc21 (stereo not given) | -9.16% |
| C[C@H]1O[C@@H](O[C@H]2C[C@@H](O)[C@]3(CO)C4C(CC[C@]3(O)C2)[C@@]2(O)CC[C@H](C3=CC(=O)OC3)[C@@]2(C)C[C@H]4O)[C@@H](O)[C@@H](O)[C@H]1O (stereo not given in full) | -1.13% [at 16.9 µM] |

| SMILES | activity change, negative = inhibition |
| --- | --- |
| CCCCC1C(=O)NC(=O)N(C2CCCCC2)C1=O (stereo not given) | -0.714% |
| Cc1nn2c(=O)cc(N3CCNCC3)nc2s1 | 1.44% |
| C=C(CO)[C@@]12O[C@@H]1[C@@]1(C)C(=CC2=O)CC[C@@H](O)[C@@H]1C | 3.05% |
| CC(=O)O[C@H]1C[C@@H](C)O[C@H]2O[C@@H]3CC4CC[C@@H]5C(CC[C@]6(C)[C@@H](C7=CC(=O)OC7)CC[C@]56O)[C@@]4(C=O)C[C@H]3O[C@]21O (stereo not given in full) | 9.09% [at 16.9 µM] |
| CCOc1ccc(CCNC(=O)c2cc3ccccc3n2CCN2CCOCC2)cc1OCC | 0.667% |
| Cn1cc(P(=S)(c2ccccc2)c2ccccc2)c2ccccc21 | -1.24% |
| CCOc1ccc(CCNC(=O)c2cc3cnccc3n2Cc2cccc(C)c2)cc1OCC | -4.11% |
| COc1cccc(CNc2ccc(S(=O)(=O)Nc3ccc4ccccc4c3)cc2)c1O | 2.05% |
| N#Cc1ccc(NC(=O)Nc2nnc(-c3ccncc3)s2)cc1Br | -5.53% |
| CCC1CN2CCC3(C(=O)Nc4cccc(O)c43)C2CC1/C(=C/OC)C(=O)OC (stereo not given) | 2.03% [at 28 µM] |
| Oc1ccc2c(c1)C13CCCC[C@H]1[C@@H](C2)N(CC1CCC1)CC3 | 2.94% |
| CCOc1ccc(CCNC(=O)c2cc3ncccc3n2Cc2cccc(C)c2)cc1OCC | -15.9% |
| CO[C@H]1C[C@H](O[C@H]2CC[C@]3(CO)[C@H]4CC[C@]5(C)[C@@H](C6=CC(=O)OC6)CC[C@]5(O)[C@@H]4CC[C@]3(O)C2)O[C@H](C)[C@H]1O | 2.24% [at 28 µM] |
| Oc1cccc2cc(N3CCNCC3)cnc12 | -0.0406% |
| Cc1c(P(=S)(c2ccccc2)c2ccccc2)c2ccccc2n1C | 2.2% |
| Nc1ncnc2c1ncn2[C@@H]1O[C@@H]2COP(O)(=S)O[C@H]2[C@H]1O (stereo not given in full) | 4.01% [at 11.2 µM] |
| S=P(c1ccccc1)(c1ccccc1)c1cnc2ccccn12 | -18% |
| CNC(=O)c1cc(C#N)cc(C)c1NC(=O)c1cc(Br)nn1-c1ncccc1Cl | -1.35% |
| C[C@H]1CC[C@@H]2[C@@H](C)[C@H]3[C@H](C[C@H]4[C@@H]5CC=C6CC(O[C@@H]7O[C@H](CO)[C@@H](O)[C@H](O[C@@H]8O[C@H](CO)[C@@H](O)[C@H](O)[C@H]8O)[C@@H]7O[C@@H]7O[C@@H](C)[C@H](O)[C@@H](O)[C@H]7O)CC[C@]6(C)[C@H]5CC[C@]34C)N2C1 (stereo not given in full) | 5.26% [at 16.9 µM] |
| COc1cccc(CNc2ccc(S(=O)(=O)Nc3nccs3)cc2)c1OC | 17.9% |
